# Experimental data from PubChem BioAssay.
# Activity calls are given as the source filed them. Unless noted, how the calls were made is not given here.
# Assays:
# [1] = resazurin metabolic signal in HepG2 cells – cell-based, resazurin fluorescence, 24 h, PK04 Diversity Set, profiling panel (AID 1172); settings: HepG2 viability, higher = more signal; further: test concentration not given here
# [2] = budding yeast growth changes without added modifier – OD600, strain BY4716, 24 h, basal condition, primary screen (AID 1173); settings: S. cerevisiae BY4716 growth, OD600, 24 h; higher = more signal, called active from +8 up or from −8 down
# [3] = viability profiling in MM1S myeloma cells – cell-based, resazurin fluorescence, basal, 24 h, PK04 Diversity Set, profiling panel (AID 1174); settings: higher = more signal, called active from +8 up or from −8 down;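 further: MM1S multiple myeloma cell line; test concentration not given here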
# [4] = biological target: Dihydroorotate dehydrogenase (quinone), mitochondrial (Plasmodium falciparum (isolate 3D7)) (UniProt Q08210); assay: inhibition of P. falciparum DHODH – biochemical, C-terminal His tag, absorbance 600 nm, primary screen (AID 1175); settings: PfDHODH enzyme, DCIP absorbance 600 nm; higher = more signal, called active from +8 up or from −8 down;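 further: recombinant parasite enzyme with a five histidine tag at its C terminus; test concentration not given here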
# [5] = inhibition of PAO1 biofilm formation – strain PAO1, LB-PBS medium, absorbance 600 nm, primary screen (AID 1176); further: test concentration not given here; settings: P. aeruginosa PAO1 growth/biofilm, A600, 12 h; higher = more signal
# [6] = growth modulation of vineyard yeast isolate – strain RM11-1a, OD600, basal, 24 h, primary screen (AID 1177);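 further: cultures grown under basal conditions with no added stressor; test concentration not given here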; settings: S. cerevisiae RM11-1a growth, OD600, 24 h; higher = more signal, called active from +8 up or from −8 down
# [7] = growth of efflux-deficient E. coli DRC39 – strain DRC39, OD650, 24 h, E. coli filamentation inducers, primary screen (AID 1178);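 further: growth measured as culture turbidity by optical density at 650 nm; test concentration not given here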; settings: E. coli DRC39 acrAB, higher = more signal, called active from +8 up or from −8 down
# [8] = growth of efflux-deficient E. coli DRC39 – strain DRC39, OD650, 48 h, E. coli filamentation inducers, primary screen (AID 1179);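 further: screen aims at cell division blockers that make cells filament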; settings: E. coli DRC39 delta-acrAB growth, higher = more signal, called active from +8 up or from −8 down
# [9] = viability profiling in RPMI8226 myeloma cells – cell-based, resazurin fluorescence, basal, 24 h, PK04 Diversity Set, profiling panel (AID 1180); settings: higher = more signal;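 further: RPMI8826 multiple myeloma cell line at 5000 cells per well; test concentration not given here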
# [10] = biological target: E3 ubiquitin-protein ligase XIAP (Homo sapiens) (UniProt P98170); assay: small molecules binding XIAP protein – biophysical, small-molecule microarray, fluorescence 635 nm, primary screen (AID 1181); settings: higher = more signal;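 further: score merges 667 nm emission and signal to noise over triplicate slides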
# Chain of E3 ubiquitin-protein ligase XIAP (Homo sapiens) (P98170 whole entry, looked up): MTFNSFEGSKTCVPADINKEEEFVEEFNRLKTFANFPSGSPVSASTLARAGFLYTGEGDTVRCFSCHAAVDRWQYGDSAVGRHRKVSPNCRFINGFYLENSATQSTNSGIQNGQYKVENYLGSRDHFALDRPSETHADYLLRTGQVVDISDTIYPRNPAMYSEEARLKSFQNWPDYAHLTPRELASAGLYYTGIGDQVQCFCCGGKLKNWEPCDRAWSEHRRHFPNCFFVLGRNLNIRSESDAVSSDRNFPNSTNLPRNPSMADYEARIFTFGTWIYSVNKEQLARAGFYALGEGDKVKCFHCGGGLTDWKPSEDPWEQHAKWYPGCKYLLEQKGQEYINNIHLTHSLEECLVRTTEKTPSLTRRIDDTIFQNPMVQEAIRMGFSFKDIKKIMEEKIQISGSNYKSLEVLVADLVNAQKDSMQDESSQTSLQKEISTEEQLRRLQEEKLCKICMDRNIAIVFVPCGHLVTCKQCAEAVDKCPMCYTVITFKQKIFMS
# Chain of Dihydroorotate dehydrogenase (quinone), mitochondrial (Plasmodium falciparum (isolate 3D7)) (Q08210 whole entry, looked up): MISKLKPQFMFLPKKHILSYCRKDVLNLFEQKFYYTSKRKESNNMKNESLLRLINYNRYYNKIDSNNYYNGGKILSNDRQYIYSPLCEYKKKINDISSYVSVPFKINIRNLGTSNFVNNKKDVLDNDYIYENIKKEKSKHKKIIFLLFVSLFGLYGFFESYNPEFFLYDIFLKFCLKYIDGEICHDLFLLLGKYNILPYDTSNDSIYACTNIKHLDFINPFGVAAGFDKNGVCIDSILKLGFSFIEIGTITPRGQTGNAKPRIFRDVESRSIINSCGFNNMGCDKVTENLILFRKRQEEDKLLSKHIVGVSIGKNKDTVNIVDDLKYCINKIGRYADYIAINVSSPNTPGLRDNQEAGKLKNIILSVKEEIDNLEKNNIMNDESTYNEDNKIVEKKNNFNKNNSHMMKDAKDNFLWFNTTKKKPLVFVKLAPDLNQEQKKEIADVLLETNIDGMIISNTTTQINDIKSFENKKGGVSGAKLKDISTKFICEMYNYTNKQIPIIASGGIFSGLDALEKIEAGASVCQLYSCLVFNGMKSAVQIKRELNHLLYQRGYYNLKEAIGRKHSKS
SMILES,z-score [1],z-score [2],z-score [3],composite z-score [4],z-score [5],z-score [6],z-score [7],z-score [8],z-score [9],composite z-score [10]
COc1cc2c(cc1O)C(c1ccc(CN3CCCC3)cc1)N(C)CC2 (stereo not given),-0.392,0.447 (inactive),-1.36 (inactive),-0.65 (inactive),-0.255 (inactive),0.697 (inactive),0.0615 (inactive),0.382 (inactive),-0.891,0.415
O=C1c2ccccc2[C@](Cc2ccccc2I)(C(=O)NC2CC2)[C@H](c2ccc(CO)cc2)N1Cc1ccccc1C(F)(F)F,-0.113,-0.637 (inactive),0.762 (inactive),0.129 (inactive),0.842 (inactive),0.108 (inactive),0.169 (inactive),-0.707 (inactive),0.154,0.125
O=C1O[C@H](c2ccccc2)[C@H](c2ccccc2)N2[C@H]1[C@@H](C(=O)Nc1nc3ccccc3s1)[C@]1(C(=O)Nc3ccc(C#CC4=CCCCC4)cc31)[C@H]2c1ccc(O)cc1,0.98,-1.03 (inactive),0.306 (inactive),0.667 (inactive),0.517 (inactive),-0.286 (inactive),0.442 (inactive),0.382 (inactive),0.422,-0.13
CCCNC(=O)[C@@]1(Sc2ccc(C)cc2)CC(=O)N(C2CCCCC2)[C@@H]1c1ccc(CO)cc1I,-0.0096,-1.07 (inactive),0.0674 (inactive),-0.198 (inactive),0.627 (inactive),-1.15 (inactive),0.29 (inactive),0.0883 (inactive),-1.1,-0.321
CCCNC(=O)[C@@]1(C)c2ccccc2C(=O)N(Cc2ccccc2)[C@H]1c1ccc(CO)cc1,-0.0367,-0.312 (inactive),0.435 (inactive),-0.0373 (inactive),-0.0065 (inactive),-0.637 (inactive),0.503 (inactive),-0.105 (inactive),1.67,-0.0701
CC(C)CNC(=O)[C@@H]1c2ccccc2C(=O)N(C2CCCCC2)[C@H]1c1ccc(CO)cc1,1.12,-0.664 (inactive),1.5 (inactive),0.246 (inactive),0.292 (inactive),-1.22 (inactive),1.49 (inactive),1.59 (inactive),1.34,-0.234
CCOC(=O)C1=CCC(c2ccco2)N(S(=O)(=O)c2ccc(C)cc2)C1 (stereo not given),1.18,-4.03 (inactive),0.123 (inactive),-2.2 (inactive),-0.253 (inactive),-0.749 (inactive),0.234 (inactive),1.34 (inactive),0.769,0.424
COc1ccc(NC(=O)O[C@H]2[C@@H]3OC(=O)[C@H](Cc4cccc(Br)c4)C/C=C/C[C@@H](Cc4cccc(Br)c4)C(=O)O[C@H]3[C@@H](OC)O[C@@H]2CO)cc1,-0.868,-0.413 (inactive),-0.37 (inactive),0.732 (inactive),0.47 (inactive),0.604 (inactive),0.365 (inactive),0.855 (inactive),-0.517,-0.555
C=C(/C(=C/C[C@H](OC(=O)c1ccncc1)c1ccccc1OCCO)c1cnc2ccccc2c1)C(C)C,0.495,-0.147 (inactive),-0.632 (inactive),-3.77 (inactive),1.07 (inactive),-0.07 (inactive),0.395 (inactive),0.313 (inactive),0.262,-0.0771
CC(C)C[C@@H]1NC(=O)CNC(=O)[C@@]23C(=O)N[C@@H](Cc4ccccc4)C2[C@H](C)[C@@]2(C)O[C@H]2C3/C=C/C/C=C\CNC1=O (stereo not given in full),0.544,0.205 (inactive),0.339 (inactive),0.084 (inactive),1.31 (inactive),0.0082 (inactive),0.387 (inactive),0.394 (inactive),0.663,-0.164
CC(=O)N1CC(C(O)C2C=CC3C(=O)NC(=O)C3N2Nc2ccc(Cl)cc2Cl)c2ccccc21 (stereo not given),-1.59,-2.62 (inactive),-0.731 (inactive),0.905 (inactive),1.28 (inactive),1.82 (inactive),-0.306 (inactive),-0.547 (inactive),-0.94,0.277
C=C(C)[C@@H]1CC=C(C(O)C2C=CC3C(=O)N(c4ccccc4)C(=O)C3N2Nc2ccc(C#N)cc2)CC1 (stereo not given in full),-1.12,-0.111 (inactive),-0.591 (inactive),0.0143 (inactive),1.8 (inactive),0.556 (inactive),-0.688 (inactive),-0.906 (inactive),0.0852,0.169
C=CCNC(=O)[C@@H]1[C@H]2C(=O)O[C@H](c3ccccc3)[C@H](c3ccccc3)N2[C@H](c2ccc(O)cc2)[C@@]12C(=O)Nc1ccc(C#CCC(C(=O)OC)C(=O)OC)cc12,-0.0043,1.12 (inactive),-6.93 (inactive),-6.73 (inactive),1.54 (inactive),1.4 (inactive),-0.0975 (inactive),-0.112 (inactive),-5.23,-0.274
